# Laboratory results reported in a collection of fitness landscapes (doi:10.1016/j.celrep.2020.107928).
# The full ranking holds about 81,000 sequences; the median of “one-hybrid fitness for binding parS DNA” is about -0.17, and the highest 2% start at about 0.51. This excerpt belongs to a sample that is enriched for the highest values.
# B1: Caulobacter ParB omega fusion; a variant is named by its letters at X, in order, B8GW30 (parent)
# chain: MESVVVGEPGMSEGRRGLGRGLSALLGEVDAAPAQAPGEQLGGSREAPIEILQRNPDQPRRTFREEDLEDLSNSIREKGVLQPILVRPSPDTAGEYQIVAGERAWRAAQRAGLKTVPIMVRELDDLAVLEIGIIENVQRADLNVLEEALSYKVLMEKFERTQENIAQTIGKSXSHVANXMRLLXLPDEVQSYLVSGELTAXHARAIAAAADPVALAKQIIEGGLSVRETEALARKAPNLSAGKSKGGRPPRVKDTDTQALESDLSSVLGLDVSIDHRGSTGTLTITYATLEQLDDLCNRLTRGI
# Variants of: B1
# Experiment: one-hybrid fitness for binding parS DNA (scaled: cognate 1, non-cognate 0); higher = stronger binding
# Conditions: with parS DNA site
# Method in brief: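 Values were rescaled so that cognate is 1 and non-cognate is 0. Each is a fitness, the log change in a variant's read ratio to wild type from Illumina reads of plasmids before and after selection, with three replicate libraries pooled and variants under 10 reads dropped. Selection of the Caulobacter ParB libraries, four specificity codons randomised, used E. coli USO with a HIS3 reporter, site 19 bp from the promoter, on M9-minus-histidine with 0.1 mM IPTG and 5 mM 3-AT for 48 hours at 37°C.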
row,Variant,one-hybrid fitness for binding parS DNA
1,NGLP,≤ 0.2
2,DLGV,≤ 0.2
3,QGYV,≤ 0.2
4,HVLF,≤ 0.2
5,IQVR,≤ 0.2
6,RYHV,≤ 0.2
7,WPYE,≤ 0.2
8,RRPL,≤ 0.2
9,ALDW,≤ 0.2
10,VVHY,≤ 0.2
11,RDMA,≤ 0.2
12,RKMA,0.54
13,RMMA,0.643
14,RGMA,0.283
15,RIMA,0.6
16,RAMA,0.565
17,DVGK,0.252
18,PLIV,≤ 0.2
19,KHAR,≤ 0.2
20,MMTD,≤ 0.2
21,HGPW,≤ 0.2
22,CYVF,≤ 0.2
23,NKSN,≤ 0.2
24,THAA,≤ 0.2

row,Variant,one-hybrid fitness for binding parS DNA
1,HRMC,0.225
2,YECR,≤ 0.2
3,PLHI,≤ 0.2
4,EKSD,≤ 0.2
5,KREK,≤ 0.2
6,QAYP,≤ 0.2
7,PIYC,≤ 0.2
8,RLMA,0.613
9,RNMA,0.47
10,RHMA,0.503
11,RCMA,0.609
12,RPMA,≤ 0.2
13,VSPG,≤ 0.2
14,TMCY,≤ 0.2
15,DQLR,≤ 0.2
16,RRPP,≤ 0.2
17,RRPH,≤ 0.2
18,RRIF,≤ 0.2
19,RRPT,0.761
20,RRID,≤ 0.2
21,RRIT,0.693
22,DSHR,≤ 0.2
23,CMQS,≤ 0.2
24,SCFI,≤ 0.2

row,Variant,one-hybrid fitness for binding parS DNA
1,RRNQ,≤ 0.2
2,RRNC,0.615
3,RRLP,≤ 0.2
4,RRSC,0.596
5,RRSM,0.364
6,RRLH,≤ 0.2
7,RRRF,≤ 0.2
8,RRRC,0.634
9,RRSF,≤ 0.2
10,RRNF,≤ 0.2
11,RRLC,0.669
12,RRRQ,≤ 0.2
13,LYTA,≤ 0.2
14,EYRT,≤ 0.2
15,PNAE,≤ 0.2
16,HFHS,≤ 0.2
17,VVVF,≤ 0.2
18,PGKV,≤ 0.2
19,GQNG,≤ 0.2
20,PYHE,≤ 0.2
21,FDPI,≤ 0.2
22,RFFL,≤ 0.2
23,AVTF,≤ 0.2
24,CQAV,≤ 0.2

row,Variant,one-hybrid fitness for binding parS DNA
1,NQES,≤ 0.2
2,NRYC,≤ 0.2
3,RRDQ,≤ 0.2
4,RRDC,0.701
5,RRDR,≤ 0.2
6,RRCF,≤ 0.2
7,DRYC,≤ 0.2
8,RRCH,≤ 0.2
9,RRCC,0.619
10,RRYC,0.63
11,LWSC,≤ 0.2
12,LRPV,≤ 0.2
13,PQAG,≤ 0.2
14,ETTN,≤ 0.2
15,QYKG,≤ 0.2
16,CTWT,≤ 0.2
17,MGFG,≤ 0.2
18,GQDP,≤ 0.2
19,EEAD,≤ 0.2
20,RRAF,≤ 0.2
21,RRAQ,≤ 0.2
22,RRFT,0.623
23,RRAT,0.562
24,RRFK,≤ 0.2

row,Variant,one-hybrid fitness for binding parS DNA
1,RRFQ,≤ 0.2
2,PVDT,≤ 0.2
3,CRAT,≤ 0.2
4,RDEQ,≤ 0.2
5,RRAM,0.271
6,RRFF,≤ 0.2
7,RRFC,0.679
8,RRFR,≤ 0.2
9,RRAK,≤ 0.2
10,RRAC,0.597
11,STSS,≤ 0.2
12,HRSN,≤ 0.2
13,NLCV,≤ 0.2
14,TTRK,≤ 0.2
15,RALH,0.211
16,RAPS,0.673
17,RAPP,≤ 0.2
18,RAIN,0.301
19,RAIS,0.942
20,RALN,0.431
21,RAPN,≤ 0.2
22,RAID,≤ 0.2
23,RAYP,≤ 0.2
24,RAYS,1.03

row,Variant,one-hybrid fitness for binding parS DNA
1,RALS,1.03
2,RAYN,0.445
3,MHTT,≤ 0.2
4,SHEG,≤ 0.2
5,FDNL,≤ 0.2
6,CPKA,≤ 0.2
7,QTHW,≤ 0.2
8,PVVK,≤ 0.2
9,LDQC,≤ 0.2
10,EKET,≤ 0.2
11,RKYY,0.377
12,VKMG,≤ 0.2
13,GMPS,≤ 0.2
14,RARS,0.908
15,RAWP,≤ 0.2
16,RARN,0.419
17,RAIP,≤ 0.2
18,RAWS,1.05
19,RAIT,0.682
20,RAWD,≤ 0.2
21,RAPT,0.434
22,RARH,≤ 0.2
23,GPSP,≤ 0.2
24,PSKI,≤ 0.2

row,Variant,one-hybrid fitness for binding parS DNA
1,CYMT,≤ 0.2
2,DQPL,≤ 0.2
3,FLGS,≤ 0.2
4,RIRN,0.395
5,RIRH,0.29
6,RIYK,≤ 0.2
7,RIYG,1.03
8,RIYF,0.265
9,RIRG,0.955
10,PSLL,≤ 0.2
11,FVQI,≤ 0.2
12,SSST,≤ 0.2
13,LRVT,≤ 0.2
14,AKQS,≤ 0.2
15,WRGT,≤ 0.2
16,LTAS,≤ 0.2
17,HNMS,≤ 0.2
18,RRQD,≤ 0.2
19,RRQP,≤ 0.2
20,RRQS,0.649
21,RRQH,≤ 0.2
22,RRQN,0.614
23,RRQM,0.324
24,DHPT,≤ 0.2

row,Variant,one-hybrid fitness for binding parS DNA
1,RGVM,≤ 0.2
2,LQKG,≤ 0.2
3,QYAK,≤ 0.2
4,TQYT,≤ 0.2
5,RLAN,0.442
6,RLAD,≤ 0.2
7,RLFM,0.369
8,RLFK,≤ 0.2
9,RLAG,1.01
10,RLFG,0.991
11,AIYN,≤ 0.2
12,WEYM,≤ 0.2
13,NPSH,≤ 0.2
14,VRSD,≤ 0.2
15,RAIV,≤ 0.2
16,RPEN,≤ 0.2
17,CYEL,≤ 0.2
18,HDFT,≤ 0.2
19,NCIT,≤ 0.2
20,RYIP,≤ 0.2
21,RYYD,≤ 0.2
22,RYCP,≤ 0.2
23,RYQH,≤ 0.2
24,RYCH,0.223

row,Variant,one-hybrid fitness for binding parS DNA
1,RYYP,≤ 0.2
2,RYQD,≤ 0.2
3,RYID,≤ 0.2
4,RYCS,0.958
5,RYYS,0.978
6,RYIS,0.939
7,RYQS,0.912
8,LVWD,≤ 0.2
9,NPHT,≤ 0.2
10,PSHS,≤ 0.2
11,DITP,≤ 0.2
12,NQLR,≤ 0.2
13,PVNW,≤ 0.2
14,YEPV,≤ 0.2
15,CIDV,≤ 0.2
16,MSHI,≤ 0.2
17,RYGN,0.408
18,RYSS,0.911
19,RYSH,≤ 0.2
20,RYGS,0.901
21,RYSN,0.384
22,RYHD,≤ 0.2
23,RYHN,0.421
24,RYRS,0.824

row,Variant,one-hybrid fitness for binding parS DNA
1,RYRD,≤ 0.2
2,RYHS,0.921
3,RYRN,0.375
4,RYGD,≤ 0.2
5,PQCT,≤ 0.2
6,AYIG,≤ 0.2
7,HGTM,≤ 0.2
8,RYRV,≤ 0.2
9,SHLR,≤ 0.2
10,VPHG,≤ 0.2
11,KAVS,≤ 0.2
12,RYLH,≤ 0.2
13,RYPP,≤ 0.2
14,RYWS,0.99
15,RYLS,0.986
16,RYPC,0.477
17,RYWH,≤ 0.2
18,RYPD,≤ 0.2
19,RYWN,0.422
20,RYPS,0.635
21,RYIC,0.757
22,RYIY,0.352
23,RYLD,0.206
24,PNPL,≤ 0.2

row,Variant,one-hybrid fitness for binding parS DNA
1,SDTR,≤ 0.2
2,MCER,≤ 0.2
3,YVVN,≤ 0.2
4,HTHM,≤ 0.2
5,APRT,≤ 0.2
6,VFSS,≤ 0.2
7,NMCG,≤ 0.2
8,TSPA,≤ 0.2
9,VQAC,≤ 0.2
10,NLYH,≤ 0.2
11,RYPT,0.403
12,RYIF,≤ 0.2
13,RYIT,0.628
14,VSVG,≤ 0.2
15,ATKL,≤ 0.2
16,LWCV,≤ 0.2
17,TMIC,≤ 0.2
18,RQDA,0.546
19,RQNA,0.613
20,GTRS,≤ 0.2
21,WREM,≤ 0.2
22,KDAT,≤ 0.2
23,KNTT,≤ 0.2
24,RWVD,≤ 0.2

row,Variant,one-hybrid fitness for binding parS DNA
1,RWVC,0.544
2,RWKK,≤ 0.2
3,RWKF,0.288
4,RWVM,0.27
5,RWKC,0.896
6,LFFG,≤ 0.2
7,RIFN,0.438
8,RIAF,0.213
9,RIFH,0.213
10,RIAC,0.973
11,RIAK,≤ 0.2
12,RIFC,0.96
13,HAMK,≤ 0.2
14,NSMR,≤ 0.2
15,HTHL,≤ 0.2
16,RWMM,≤ 0.2
17,RWMH,≤ 0.2
18,RWMC,0.628
19,RWMQ,≤ 0.2
20,RWMK,≤ 0.2
21,RWMP,≤ 0.2
22,RWMN,0.211
23,RWMT,0.556
24,RWMR,≤ 0.2

row,Variant,one-hybrid fitness for binding parS DNA
1,RWMG,0.671
2,RWMD,≤ 0.2
3,RWMS,0.788
4,FGNS,≤ 0.2
5,ACYG,≤ 0.2
6,CHPN,≤ 0.2
7,SMHF,≤ 0.2
8,RWVG,0.584
9,RWVK,≤ 0.2
10,RWKG,0.901
11,RWKD,≤ 0.2
12,RWKN,0.421
13,RWVR,≤ 0.2
14,DTHI,≤ 0.2
15,EYGF,≤ 0.2
16,AERY,≤ 0.2
17,KENP,≤ 0.2
18,FRDG,≤ 0.2
